In the library only some 22% were active in any assay of this set; here they are far more common.
cytoskel mod: modifiers of F-actin cytoskeleton organization, primary screen, imaging, HUVEC, phalloidin staining, high-content imaging. 91,000 tested, 0.18% active. AID 836, 2007. inhibition, % at 2 µM. HUVEC TNFa F-actin phalloidin imaging;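 active = inhibition above the batch mean plus 3 SD and confirmed as a hit by visual image inspection, cut at about 30% in these data, passing the limit was not always enough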
CYP2C19 inhib: blockers of cytochrome P450 2C19 activity – biochemical, luminescence, ADME assay, primary screen. inhibition, % at 5 µM. 96,000 tested, 21% active. CYP2C19 Supersomes, luciferin-H EGE luminescence, 30 min. P33261;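 active = CYP2C19 inhibition above a set limit at 5 µM in the primary screen, cut at about 50% in these data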
CYP2C19 activ: human CYP2C19 activators, primary screen, biochemical, luminescence | recombinant CYP2C19, luciferin-H EGE luminescence; hits give high values; 0 = fully inhibited enzyme, 1 = untreated enzyme | activation factor at 5 µM | Cytochrome P450 2C19 (Homo sapiens), P33261 | 96,000 tested, under 10 active;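 active = activation factor of at least 2 at 5 µM in the primary screen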
CYP2C9 act: human CYP2C9 activators, primary screen, biochemical, luminescence; Cytochrome P450 2C9 (Homo sapiens), P11712; activation factor at 5 µM; 96,000 tested, 1.4% active; AID 1024, 2008; recombinant CYP2C9, luciferin-H conversion; hits give high values; factor 1 = untreated enzyme, 0 = blocked;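 active = activation factor of 2 or more for CYP2C9 at a 5 µM dose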
Target sequence (P11712 whole entry, looked up): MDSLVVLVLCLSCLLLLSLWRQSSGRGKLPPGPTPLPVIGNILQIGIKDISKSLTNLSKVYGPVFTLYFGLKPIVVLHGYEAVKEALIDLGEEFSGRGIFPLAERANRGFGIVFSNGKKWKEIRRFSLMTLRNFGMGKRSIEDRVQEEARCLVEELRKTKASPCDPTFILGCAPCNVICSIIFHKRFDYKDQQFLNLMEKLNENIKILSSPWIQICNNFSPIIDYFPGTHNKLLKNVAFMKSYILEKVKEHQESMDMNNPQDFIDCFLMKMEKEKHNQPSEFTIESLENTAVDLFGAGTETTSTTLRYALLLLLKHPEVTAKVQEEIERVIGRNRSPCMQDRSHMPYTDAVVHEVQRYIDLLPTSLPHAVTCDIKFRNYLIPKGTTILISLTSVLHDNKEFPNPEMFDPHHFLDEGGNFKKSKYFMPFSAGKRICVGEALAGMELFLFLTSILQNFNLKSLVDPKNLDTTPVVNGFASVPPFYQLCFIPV
E-sel TNF inh: E-selectin induction blockers in HUVEC – imaging, immunofluorescence, high content, primary screen | AID 1246, 2008 | inhibition, % at 2 µM | HUVEC TNFa-induced E-selectin immunofluorescence | 120,000 tested, 0.71% active;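 active = inhibition above the batch mean plus 3 SD, and confirmed as a hit on visual image review, cut at about 43% in these data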
CYP2C9 inh: blockers of cytochrome P450 2C9 activity – biochemical, luminescence, ADME assay, primary screen | CYP2C9 Supersomes, luciferin-H conversion | inhibition, % at 5 µM | 96,000 tested, 20% active | AID 777, 2007;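 active = blocking of liver enzyme CYP2C9 beyond about 50% at 5 µM, limit read from the data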
Hits are given with their value; n = inactive; x = not tested or not shown.

SMILES	cytoskel mod	CYP2C19 inhib	CYP2C19 activ	CYP2C9 act	E-sel TNF inh	CYP2C9 inh
CCc1nnc(NC(=O)c2cccc(NC(=O)C(C)C)c2)s1	n	n	n	n	n	n
CCOC(=O)c1c(C)nc2sc3c(=O)n(-c4ccc(C(C)=O)cc4)cnc3c2c1-c1ccc(OC)cc1	n	70.0	n	n	n	76.5
CCOC(=O)c1cc(CC)sc1NC(=O)CSc1nc2ccccc2c(=O)n1Cc1ccco1	x	x	x	x	n	x
COc1cc(CC(=O)Oc2ccc3c(c2)OCO3)cc(OC)c1OC	x	n	n	n	91	n
Cc1ccc(CC(NC(=O)c2ccccc2)C(=O)NC(C)C(=O)O)cc1 (stereo not given)	n	n	n	n	n	n
C/C(=N\O)c1c(C)c2ccccc2n1C	n	n	n	n	n	n
CCOC(=O)C1CCCN(C(=O)c2ccco2)C1 (stereo not given)	x	n	n	n	n	n
CNS(=O)(=O)c1cccc(C(=O)OCC(=O)Nc2ccccc2F)c1	x	x	x	x	n	x
COc1ccc(C(=O)Nc2ccc(C(=O)OCC(=O)c3cccc4ccccc34)cc2)cc1	x	x	x	x	n	x
CCOc1ccccc1C(=O)OCC(=O)Nc1ccc(OC(F)F)cc1	n	55.3	n	n	n	n
COCCn1nnnc1C(c1cc2cc(C)cc(C)c2[nH]c1=O)N1CCN(c2ccccc2F)CC1 (stereo not given)	n	n	n	n	n	78.2
O=C(NC(NC(=S)Nc1cccc(Cl)c1)C(Cl)(Cl)Cl)OCc1ccccc1 (stereo not given)	n	60.4	n	n	n	65.8
N#Cc1cnc2sc3ccccc3n2c1=N	n	n	n	n	n	89
CC(=O)Nc1cccc(C(=O)Nc2ccccc2C(=O)O)c1	n	n	n	n	n	n
COc1cccc(OC)c1OCCCSc1nc(C)cc(=O)[nH]1	n	n	n	n	n	n
CC(=O)CN1Cc2ccccc2/C1=N\C(=O)Nc1ccccc1	n	57.9	n	n	n	n
CCCCN(C)CCC(=O)Nc1ccc(C)cc1	x	x	x	x	n	x
Cc1cccc(S(=O)(=O)Nc2cccc(-c3cn4ccsc4n3)c2)c1	n	80	n	n	n	91
O=C(c1ccc(COCC(F)(F)F)o1)N1CCCCCC1	n	51	n	n	74	n
CC(Sc1nc2ccccc2[nH]1)C(=O)Nc1ccc2c(c1)OCCO2 (stereo not given)	n	n	n	n	x	64
CCNC(=O)NC(=O)CSc1cccc(C(F)(F)F)c1	x	77	n	n	x	n
CS(=O)(=O)N1CCN(C/C=C/c2ccccc2)CC1	x	n	n	n	n	n
Cc1cccc(Nc2cnn(C34CC5CC(CC(CC(=O)O)(C5)C3)C4)c(=O)c2Cl)c1	x	n	n	n	n	n
Cc1ccc(-c2csc3nc(C)n(-n4c(C)ccc4C)c(=O)c23)o1	n	79	n	n	n	n
CC(=O)c1cn(CC(=O)NCC2CCCO2)c2ccccc12 (stereo not given)	n	n	n	n	n	n
SMILES	cytoskel mod	CYP2C19 inhib	CYP2C19 activ	CYP2C9 act	E-sel TNF inh	CYP2C9 inh
O=C(Nc1ccc2c(c1)OCO2)N1CCC(CO)(CC2CCCCO2)CC1 (stereo not given)	x	x	x	x	n	x
Cc1ccc(S(=O)(=O)N2C(=O)C(c3ccccc3)SC2=Nc2ccccc2)cc1 (stereo not given)	n	n	n	n	x	n
Cc1cccc(Oc2nc(-c3ccccc3)cc(C)c2S(C)(=O)=O)c1C	n	63	n	n	n	93
COC(=O)c1cc(NC(=O)Nc2cc(OC)ccc2OC)cc(C(=O)OC)c1	n	n	n	n	n	51
O=C1CCC(/C=C/c2ccccc2)=NN1Cc1ccc(Cl)c(Cl)c1	n	n	n	n	x	73
Cc1n[nH]c(C)c1CS(=O)(=O)c1ccccc1	x	x	x	x	n	x
O=C(Nc1ccn(-c2ccccc2)n1)c1ccc(S(=O)(=O)N2CCCCCC2)cc1	n	52.7	n	n	x	n
COc1ccc(OCC(=O)Nc2ccc(S(=O)(=O)N3CCCCCC3)cc2)cc1	n	n	n	n	n	86.4
CCS(=O)(=O)N1CCC(C(=O)Nc2cccc(C(C)=O)c2)CC1	n	70	n	n	n	n
Cc1ccc(-c2csc3nc(C)n(N)c(=O)c23)o1	n	n	n	n	n	n
CC(C)(C)C(=O)Nc1nc(-c2ccc3c(c2)OCO3)cs1	x	92	n	n	n	94
NC(=O)CSCc1cccc(Br)c1	x	x	x	x	n	x
CCn1ncc2c(OCc3ccc(C#N)cc3)cc(C)nc21	n	64	n	n	n	63
C=CCNC(=O)c1onc(CSc2cccc3ccccc23)c1C(=O)O	n	59	n	n	n	94
CCc1ccc(OCC(=O)NC(=S)Nc2cccc(CO)c2)c(Br)c1	n	n	n	n	n	n
CCOC(=O)c1[nH]c2c(c1C)C(=O)CC(c1ccc(OCC)c(OC)c1)C2 (stereo not given)	n	76	n	n	n	90
CSc1nccc(Nc2ccccc2)c1C#N	n	59	n	n	x	69
Cc1ccc(CNC(=O)Cn2c([N+](=O)[O-])cnc2C)cc1	n	n	n	n	n	n
CCOCCCNCc1cccc(OC)c1	n	n	n	n	n	n
CCOc1ccccc1NC(=O)C(NC(=O)C1CCC(C)CC1)C(C)C (stereo not given)	x	x	x	x	n	x
O=C(COc1ccc(Cl)cc1)NCc1nnc(SCC(=O)Nc2ccccc2)o1	n	n	n	2	n	n
O=C(NC(=O)c1ccccc1)NC1(C(F)(F)F)OCCO1	n	75.6	n	n	n	n
CC1=C/C(=N\OS(=O)(=O)c2ccccc2)C(C)=CC1=O	n	n	n	n	n	n
Cn1c2c(c3ccccc31)CC/C2=N\O	x	79	n	n	n	n
COC(=O)C1=C(C)N(C)C(=O)NC1c1ccccc1 (stereo not given)	n	n	n	n	n	n
SMILES	cytoskel mod	CYP2C19 inhib	CYP2C19 activ	CYP2C9 act	E-sel TNF inh	CYP2C9 inh
CCCCSc1nc2c(cnn2-c2ccc(F)cc2)c(=O)[nH]1	n	n	n	n	x	n
NC(=O)COC(=O)C(Cc1ccccc1)NS(=O)(=O)c1ccccc1F (stereo not given)	x	58	n	n	x	n
Cc1ccc(OCc2nnc(SCC(=O)Nc3ccc4c(c3)OCCO4)n2Cc2ccco2)cc1	n	n	n	n	x	69.4
CCOC(=O)c1sc(Nc2ccc(C)cc2C)nc1C	n	n	n	n	n	88.4
CC(C)CNC(=O)NC(=O)COC(=O)c1cc(F)cc(F)c1	x	x	x	x	n	x
Cc1c(C(=O)OCC(C)C)[nH]c2c1C(=O)CC(c1cccs1)C2 (stereo not given)	n	80	n	n	n	92
O=C(CCC(=O)OCC(=O)c1ccc(Br)cc1)Nc1ccc(Br)c2cccnc12	n	n	n	3	n	n
CCOC(=O)c1[nH]c2ccc(OC)cc2c1NC(=O)c1ccc2c(c1)OCO2	n	62	n	n	n	n
O=C(CCn1cccc1)Nc1cccc(F)c1	n	50	n	n	x	n
O=C(Nc1ccccc1)c1ccc(S(=O)(=O)N2CCCCC2)cc1	n	x	x	x	x	x
CC(=O)NCCC(Cc1ccccc1)c1ccco1 (stereo not given)	n	x	x	x	n	x
